Screens as filed in PubChem BioAssay.
The entries come from a sample that favours hits as a whole.
IDE exosite FP – exo-site inhibitors of human insulin-degrading enzyme. P14735. purified IDE, FL-6b probe fluorescence polarization; stronger effect = lower value. z-score at 20 µM. hit rate 6.3% among 17,000. AID 1259349;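 active = z-score of -3 or lower, meaning strong loss of probe binding signal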;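 also: His-tagged human IDE residues 42-1019 made in E. coli with 30 nM FL-6b probe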
Target sequence (P14735 42-1019 limits assumed): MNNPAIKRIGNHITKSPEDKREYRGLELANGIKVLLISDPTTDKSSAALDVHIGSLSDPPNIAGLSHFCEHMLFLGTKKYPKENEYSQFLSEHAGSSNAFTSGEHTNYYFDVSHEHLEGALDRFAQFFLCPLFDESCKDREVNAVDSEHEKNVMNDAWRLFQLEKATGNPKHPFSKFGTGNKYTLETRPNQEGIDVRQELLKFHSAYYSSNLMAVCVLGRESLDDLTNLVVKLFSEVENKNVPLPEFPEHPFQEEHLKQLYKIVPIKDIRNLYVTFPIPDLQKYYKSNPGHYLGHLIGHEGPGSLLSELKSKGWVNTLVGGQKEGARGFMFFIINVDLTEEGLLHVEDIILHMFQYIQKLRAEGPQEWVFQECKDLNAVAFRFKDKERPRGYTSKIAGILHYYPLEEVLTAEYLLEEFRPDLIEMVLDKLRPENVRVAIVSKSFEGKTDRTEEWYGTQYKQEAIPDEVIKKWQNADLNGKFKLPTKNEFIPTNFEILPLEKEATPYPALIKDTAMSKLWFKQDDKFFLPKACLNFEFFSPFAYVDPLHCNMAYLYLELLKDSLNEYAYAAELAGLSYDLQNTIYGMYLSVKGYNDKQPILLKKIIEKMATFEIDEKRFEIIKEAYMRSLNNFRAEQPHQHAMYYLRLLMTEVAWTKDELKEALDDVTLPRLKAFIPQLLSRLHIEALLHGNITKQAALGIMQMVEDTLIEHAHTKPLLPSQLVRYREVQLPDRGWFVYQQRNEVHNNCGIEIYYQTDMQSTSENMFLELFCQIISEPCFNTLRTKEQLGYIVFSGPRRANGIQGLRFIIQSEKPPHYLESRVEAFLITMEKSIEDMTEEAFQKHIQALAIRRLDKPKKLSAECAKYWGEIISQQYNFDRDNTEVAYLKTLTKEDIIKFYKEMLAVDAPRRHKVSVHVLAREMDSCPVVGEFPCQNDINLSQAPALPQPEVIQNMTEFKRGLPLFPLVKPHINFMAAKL
Large screens that a line does not name were inactive.

COc1cccc(-c2ccc([C@@H]3[C@@H](CO)N4C(=O)CN(C(=O)NC(C)C)C[C@H]34)cc2)c1	IDE exosite FP -3.5
COc1ccccc1-c1ccc([C@@H]2[C@@H](CO)N3CCCCN(C(=O)c4cccnc4)C[C@@H]23)cc1	none
c1ncc(-c2ccc(C3[C@@H]4CN(Cc5cocn5)C[C@H]3N4)cc2)cn1 (stereo not given in full)	none
O=C(C[C@H]1CC[C@H]2NC[C@@H](O)COC[C@@H]2O1)NCCN1CCCCC1	none
C[C@@H]1CN([C@H](C)CO)C(=O)c2ccccc2-c2ccccc2CO[C@@H]1CN(C)S(=O)(=O)c1cn(C)cn1	none
CC(C)C#Cc1ccc([C@H]2[C@@H](CO)N3C(=O)CN(C(=O)c4ccccn4)C[C@@H]23)cc1	none
COc1ccc(C#Cc2ccc([C@@H]3[C@H]4CN(C(=O)c5ccccc5)CC(=O)N4[C@H]3CO)cc2)cc1	none
CN(C[C@H]1N[C@@H](CO)[C@H]1c1ccc(-c2cccnc2)cc1)C(=O)CC1CC1	none
COc1ccc(-c2ccc([C@H]3[C@H](CO)N4C(=O)CN(C(=O)NC(C)C)C[C@@H]34)cc2)cc1	IDE exosite FP -3.8
COCC(=O)N1[C@H](C#N)[C@H](c2ccccc2C2=CCCC2)[C@@H]1CO	none
O=C(NC[C@@H]1[C@H](c2ccccc2)[C@@H](CO)N1C(=O)Cc1cccnc1)C1CC1	none
COc1ccc(-c2ccc([C@@H]3[C@@H](CO)N4CCCCN(C(=O)c5ccc6c(c5)OCO6)C[C@H]34)cc2)cc1	none
N#C[C@@H]1[C@@H](c2ccccc2C2=CCCC2)[C@H](CO)N1C(=O)NC1CCCCC1	none
C(=C\c1ccc(C2[C@@H]3CN(Cc4cocn4)C[C@H]2N3)cc1)/c1ccccc1 (stereo not given in full)	none
CCCNC(=O)N1CC2(CCN(Cc3cccc(OC)c3)CC2)c2c(n(C)c3cc(OC)ccc23)[C@@H]1CO	none
N#C[C@@H]1[C@H](c2ccc(C#Cc3ccccc3F)cc2)[C@H](CO)N1C(=O)C1CCC1	none
CCCNC(=O)N1[C@H](C#N)[C@H](c2ccccc2-c2ccccc2)[C@@H]1CO	none
CC(=O)N1CC[C@@H]2[C@H](CO)Nc3ccc(-c4ccccc4)cc3[C@@H]21	none
C[C@@H]1CCCCO[C@@H](CN(C)C(=O)Nc2ccc(C(F)(F)F)cc2)[C@H](C)CN([C@@H](C)CO)C(=O)c2cc(NS(=O)(=O)c3cn(C)cn3)ccc2O1	none
Cc1ccc(-c2ccc([C@@H]3[C@@H](CO)N4C(=O)CN(C(=O)c5cccnc5)C[C@@H]34)cc2)cc1	IDE exosite FP -3.61
N#C[C@H]1[C@@H](c2ccccc2-c2cccc(F)c2)[C@H](CO)N1S(=O)(=O)c1cccc(F)c1	none
O=C(Nc1ccccc1)N1CCCCN2[C@@H](CO)[C@H](c3ccc(C#Cc4ccccc4)cc3)[C@@H]2C1	none
COc1ccc(C#Cc2ccc([C@@H]3[C@H]4CN(C(=O)NC(C)C)CC(=O)N4[C@H]3CO)cc2)cc1	none
COc1ccc(S(=O)(=O)Nc2ccc3c(c2)CC(=O)N([C@H](C)CO)C[C@H](C)[C@H](CN(C)C(=O)Nc2c(C)noc2C)O3)cc1	none
N#C[C@@H]1[C@H](c2ccccc2-c2ccc(F)cc2)[C@H](CO)N1C(=O)Cc1ccccc1	none
O=C(C[C@H]1C=C[C@H](NC(=O)C2CCC2)[C@@H](CO)O1)NC1CCCCC1	none
O=C(C1CCOCC1)N1CC(=O)N2[C@H](CO)[C@@H](c3ccc(C#Cc4cccc(F)c4)cc3)[C@H]2C1	IDE exosite FP -4.4
Cc1cccc(-c2ccc([C@H]3[C@H](CO)N4CCCCN(Cc5ccncc5)C[C@@H]34)cc2)c1	IDE exosite FP -3.73
C[C@@H]1CCCCO[C@@H](CN(C)C(=O)Nc2cccc3ccccc23)[C@H](C)CN([C@H](C)CO)C(=O)c2cc(NC(=O)CCC(F)(F)F)ccc2O1	none
C[C@H](O)C#Cc1ccc([C@@H]2[C@H](CO)N3CCCCN(CC4CCOCC4)C[C@@H]23)cc1	none
O=C(c1cccc(F)c1)N1CCCCN2[C@H](C1)[C@H](c1ccc(/C=C/c3ccccc3)cc1)[C@@H]2CO	none
COCC#Cc1ccc([C@H]2[C@@H](CO)N3CCCCN(Cc4cccnc4)C[C@H]23)cc1	none
COCC#Cc1ccc([C@H]2[C@@H](CO)N3C(=O)CN(C(=O)Nc4ccccc4F)C[C@H]23)cc1	none
Cc1ccccc1S(=O)(=O)N1CCCCN2[C@H](CO)[C@H](c3ccc(-c4cccnc4)cc3)[C@H]2C1	none
C[C@H]1CN([C@@H](C)CO)C(=O)c2ccccc2-c2ccccc2CO[C@@H]1CN(C)C(=O)NC1CCCCC1	none
COc1ccccc1C#Cc1ccc([C@@H]2[C@@H](C#N)N(C(=O)C3CCC3)[C@@H]2CO)cc1	IDE exosite FP -4.63
CNC(=O)C[C@H]1CC[C@@H]2[C@H](COc3ccc(NC(=O)c4ccccc4F)cc3C(=O)N2C)O1	none
OC[C@H]1[C@@H](c2ccc(-c3cccnc3)cc2)[C@@H]2CN(CC3CC3)CCCCN12	none
O=C(C[C@H]1CC[C@@H]2NC[C@H](O)COC[C@H]2O1)NCc1ccc2c(c1)OCO2	none
Cc1nc(N2[C@H](C#N)[C@H](c3ccccc3)[C@H]2CO)sc1C	none
CC(C)CC#Cc1ccc([C@H]2[C@H](CO)N3C(=O)CN(C(=O)c4ccc5c(c4)OCO5)C[C@@H]23)cc1	none
COc1ccc(-c2ccc([C@H]3[C@@H](CO)N4CCCCN(CC5CCOCC5)C[C@H]34)cc2)cc1	none
O=C(c1cccnc1)N1CC(=O)N2[C@H](CO)[C@@H](c3ccc(-c4cccnc4)cc3)[C@@H]2C1	none
O=C(C[C@H]1C[C@H]2c3cc(NS(=O)(=O)c4ccc(F)cc4)ccc3O[C@H]2[C@@H](CO)O1)NCCN1CCCCC1	none
CN1C(=O)c2cc(NC(=O)Nc3ccccc3F)ccc2OC[C@H]2O[C@@H](CC(=O)NCCc3ccncc3)CC[C@H]21	none
COc1cccc(C(=O)Nc2ccc3c(c2)C(=O)N(C)[C@H]2CC[C@@H](CC(=O)N[C@@H](C)c4ccccc4)O[C@@H]2CO3)c1	IDE exosite FP -6.99
CCC(=O)N1CCCCN2[C@H](C1)[C@H](c1ccc(C#Cc3ccccc3)cc1)[C@@H]2CO	IDE exosite FP -4.6
CCCNC(=O)N1CCC2(CC1)CN(Cc1cccc(OC)c1)[C@@H](CO)c1[nH]c3cc(OC)ccc3c12	IDE exosite FP -3.05
COc1ccc2c3c([nH]c2c1)[C@H](CO)N(C(C)=O)CC31CCN(C(C)=O)CC1	none
Cc1cccc(-c2ccc([C@H]3[C@H]4CN(Cc5ccncc5)CCCCN4[C@H]3CO)cc2)c1	IDE exosite FP -5.02
COc1cccc(S(=O)(=O)Nc2ccc3c(c2)C(=O)N(C)[C@H]2CC[C@@H](CC(=O)NCC4CCCCC4)O[C@H]2CO3)c1	none
N#C[C@H]1[C@@H](c2ccc(C#CC3CC3)cc2)[C@H](CO)N1S(=O)(=O)c1ccccc1	none
CCC(=O)N1CCCCN2[C@H](CO)[C@H](c3ccc(-c4ccc(F)cc4)cc3)[C@@H]2C1	none
CCCNC(=O)Nc1ccc2c(c1)OC[C@H](C)N(C(=O)C1CCOCC1)C[C@@H](C)[C@@H](OC)CN(C)C2=O	none
COc1ccccc1C#Cc1ccc([C@H]2[C@@H](CO)N3CCCCN(C(=O)C4CCC4)C[C@@H]23)cc1	IDE exosite FP -7.57
Cc1ccccc1S(=O)(=O)N1CCCCN2[C@H](CO)[C@@H](c3ccc(-c4cncnc4)cc3)[C@H]2C1	none
O=C(NC[C@H]1N[C@H](CO)[C@@H]1c1ccc(-c2ccccc2F)cc1)c1ccccc1	IDE exosite FP -10
Cc1cccc(-c2ccc([C@@H]3[C@H](CO)N4CCCCN(CCC(F)(F)F)C[C@@H]34)cc2)c1	none
O=C(c1ccc(F)cc1)N1CCCCN2[C@@H](CO)[C@H](c3ccc(/C=C/c4ccccc4)cc3)[C@@H]2C1	IDE exosite FP -3.4
